Data published in PubChem BioAssay AID1159580 (chemical genetic matrix, 2015).
Among all 5,500 compounds or so, about 2,000 (36%) were called active. Roughly 18% stayed inconclusive and do not appear here. Rule as the data show it: active = normalized growth mostly below about 0.91 (no sharp cut-off); inconclusive = no clear call, values can overlap the other calls; inactive = mostly above about 0.92. The list shows a part of the results.

Assay: chemical genetic growth profiling, strain panel (AID 1159580);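 also: tested at 20 µM; growth read once vehicle control cultures reached saturation at 30 °C; 1 = growth at the plate median or of vehicle wells; lower values mean less growth of the strain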
Details: S. cerevisiae deletion strains, growth OD

Measured: normalized growth

CCC1(C2=NCCN2)Cc2ccccc2O1 (stereo not given)
inactive: locus YAL021C, strain ccr4, active compounds read low 0.996 | locus YAL026C, strain drs2, active compounds read low 1.01 | locus YAL030W, strain snc1, active compounds read low 1.01 | locus YAL040C, strain CLN3, active compounds read low 1.07 | locus YBL061C, strain skt5, active compounds read low 1 | locus YBR009C, strain hhf1, active compounds read low 1.01 | locus YBR023C, strain chs3, active compounds read low 1.01 | locus YBR171W, strain sec66, active compounds read low 1.02 | locus YBR231C, strain swc5, active compounds read low 0.998 | locus YBR279W, strain paf1, active compounds read low 1.01 | locus YCL011C, strain gbp2, active compounds read low 1.02 | locus YCL016C, strain dcc1, active compounds read low 1 | locus YCL061C, strain MRC1 (second series), active compounds read low 1.01 | locus YCL061C, strain MRC1, active compounds read low 1 | locus YCL069W, strain vba3, active compounds read low 1.01 | locus YCR088W, strain abp1, active compounds read low 1.02 | locus YDL005C, strain med2, active compounds read low 1 | locus YDL040C, strain nat1, active compounds read low 1.01 | locus YDR001C, strain nth1, active compounds read low 1.01 | locus YDR069C, strain doa4, active compounds read low 1 | locus YDR137W, strain rgp1, active compounds read low 1.01 | locus YDR159W, strain sac3, active compounds read low 0.991 | locus YDR195W, strain ref2 0.967 | locus YDR297W, strain sur2, active compounds read low 1 | locus YDR334W, strain swr1, active compounds read low 1.01 | locus YDR335W, strain msn5, active compounds read low 1.01 | locus YDR363W, strain ESC2, active compounds read low 1.03 | locus YDR392W, strain spt3, active compounds read low 0.818 | locus YEL003W, strain gim4, active compounds read low 1.01 | locus YEL037C, strain rad23, active compounds read low 1.01 | locus YEL061C, strain CIN8 (second series), active compounds read low 1.01 | locus YER002W, strain NOP16, active compounds read low 1.01 | locus YER015W, strain faa2, active compounds read low 1 | locus YER016W, strain bim1, active compounds read low 1.01 | locus YER111C, strain swi4, active compounds read low 1.01 | locus YER155C, strain BEM2 (second series), active compounds read low 0.973 | locus YFR010W, strain ubp6, active compounds read low 1.01 | locus YGL167C, strain pmr1, active compounds read low 1 | locus YGL173C, strain kem1, active compounds read low 1.01 | locus YGL227W, strain vid30, active compounds read low 1.01 | locus YGL240W, strain doc1, active compounds read low 0.989 | locus YGL253W, strain hxk2, active compounds read low 1.02 | locus YHR013C, strain ard1, active compounds read low 0.964 | locus YHR027C, strain rpn1, active compounds read low 1.01 | locus YHR142W, strain chs7, active compounds read low 1.02 | locus YJL092W, strain hpr5, active compounds read low 1.01 | locus YJL095W, strain BCK1 (second series), active compounds read low 1.01 | locus YJL115W, strain asf1, active compounds read low 1 | locus YJL129C, strain trk1, active compounds read low 0.996 | locus YJL154C, strain vps35, active compounds read low 1.01 | locus YJL164C, strain tpk1, active compounds read low 0.995 | locus YJL166W, strain qcr8, active compounds read low 1 | locus YJL187C, strain SWE1, active compounds read low 1.01 | locus YKL160W, strain elf1, active compounds read low 0.99 | locus YKR026C, strain gcn3, active compounds read low 1.02 | locus YKR091W, strain srl3, active compounds read low 1 | locus YLL001W, strain dnm1, active compounds read low 1.01 | locus YLL026W, active compounds read low 1 | locus YLL041C, strain sdh2, active compounds read low 1.01 | locus YLR027C, strain aat2, active compounds read low 1.01 | locus YLR221C, strain rsa3, active compounds read low 1.01 | locus YLR258W, strain gsy2, active compounds read low 1 | locus YLR262C, strain YPT6 (second series), active compounds read low 0.995 | locus YLR320W, strain mms22, active compounds read low 1 | locus YLR342W, strain FKS1, active compounds read low 1 | locus YLR357W, strain rsc2, active compounds read low 1.01 | locus YLR370C, strain arc18, active compounds read low 1.01 | locus YLR384C, strain iki3, active compounds read low 1.01 | locus YML120C, strain ndi1, active compounds read low 1.01 | locus YMR058W, strain fet3, active compounds read low 1.01 | locus YMR125W, strain sto1, active compounds read low 1.01 | locus YMR129W, active compounds read low 1 | locus YMR205C, strain PFK2, active compounds read low 1 | locus YMR231W, strain pep5, active compounds read low 1 | locus YMR263W, strain SAP30, active compounds read low 1.01 | locus YMR307W, strain GAS1, active compounds read low 1.03 | locus YNL071W, strain lat1, active compounds read low 1.01 | locus YNL153C, strain GIM3, active compounds read low 0.99 | locus YNL175C, strain NOP13, active compounds read low 1.01 | locus YNL197C, strain WHI3, active compounds read low 1.01 | locus YNL209W, strain ssb2, active compounds read low 1 | locus YNL224C, strain SQS1, active compounds read low 1.01 | locus YNL248C, strain rpa49, active compounds read low 1 | locus YNL322C, strain KRE1 (second series), active compounds read low 1 | locus YNL322C, strain KRE1, active compounds read low 1.01 | locus YNR049C, strain mso1, active compounds read low 1.01 | locus YOR001W, strain rrp6, active compounds read low 1 | locus YOR070C, strain gyp1, active compounds read low 1.01 | locus YOR080W, strain dia2, active compounds read low 0.994 | locus YOR083W, strain WHI5 (second series), active compounds read low 1 | locus YOR083W, strain WHI5, active compounds read low 0.994 | locus YOR106W, strain vam3, active compounds read low 1.01 | locus YOR265W, strain rbl2, active compounds read low 1.01 | locus YOR270C, strain vph1, active compounds read low 1.03 | locus YOR290C, strain snf2, active compounds read low 0.965 | locus YPL051W, strain arl3, active compounds read low 1 | locus YPL078C, strain atp4, active compounds read low 1 | locus YPL106C, strain sse1, active compounds read low 0.984 | locus YPL240C, strain hsp82, active compounds read low 0.991 | locus YPL241C, strain CIN2, active compounds read low 1.01
